Assay results: PubChem BioAssay
Inconclusive results are not listed. Activity calls are given as the source filed them. Rule as the data show it, unless noted: active = inhibition above about 80%; inactive = the rest.

Legend:
[1] = growth inhibition of DIPG glioma cells, dose response, cell-based, SU-DIPG-XVII, MIPE5.0, CellTiter-Glo, qHTS (AID 1347060; cut-off not given, nearly all actives have AC50 up to about 26 µM); conditions: SU-DIPG-XVII viability, CellTiter-Glo ATP luminescence
[2] = SU-DIPG-XXV glioma cell viability, MIPE5.0 library, qHTS (AID 1347068; cut-off not given, nearly all actives have IC50 up to about 30 µM)
[3] = sensitizers of A549 cells to miR-34 induction, primary screen, imaging, A549 dox-inducible miR-34, nuclei and caspase counts (AID 1347080;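 active = compounds whose cell count with miR-34 switched on is under 0.7 times the count with it off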); conditions: A549 miR-34 inducible, Hoechst nuclei count, 48 h
[4] = modifiers of HSF1 nuclear foci, imaging, Selleck Cancer Library (AID 1347162; in the data active = plate-normalised HSF1 focus index below about 0.46); conditions: human cells, at 10 µM; SSMD: measured here: HSF1 foci SSMD mean; cell count: measured here: cell number; plate-normalised HSF1 focus index: stronger effect = lower value
[5] = survival rescue of mitochondrial mutant cells in low glucose, primary screen, MELAS cybrids, Rieske KO mouse fibroblasts, CellTiter-Glo (AID 1508586;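 active = mean z-score across replicates of 1.96 or higher in either the MELAS or the Rieske mutant cell line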;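 also: z relative to plate mean and SD of compound and empty wells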)
[6] = LFS_MB_P medulloblastoma growth inhibition, cell-based, chromothripsis tumors, cisplatin or BGB combos (AID 1671449); conditions: LFS_MB_P medulloblastoma cells;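 also: cells exposed for 96 hours; 0% = vehicle DMSO and 100% = killing by high DMSO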
[7] = HDN33 neuroblastoma growth inhibition, cell-based, chromothripsis tumors, cisplatin or BGB combos (AID 1671450); conditions: HDN33 neuroblastoma cells, stronger effect = higher value;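 also: cells exposed to compound for four days; 0% = vehicle DMSO and 100% = cell killing by high DMSO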
[8] = ICB984 medulloblastoma cell growth inhibition, synergistic combos for chromothripsis tumors, cisplatin or BGB combos (AID 1671451; call rule not given here;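 also: cells exposed for 96 hours before readout; 0% = vehicle DMSO and 100% = killing by high DMSO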); conditions: ICB984 medulloblastoma cells, drug combinations, stronger effect = higher value
[9] = LFS_MB_1R medulloblastoma cell growth inhibition, synergistic combos for chromothripsis tumors, cisplatin or BGB combos (AID 1671452); conditions: LFS_MB_1R medulloblastoma cells, stronger effect = higher value;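 also: cells exposed for 96 hours before readout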
[10] = HTB85 osteosarcoma cell growth inhibition, synergistic combos for chromothripsis tumors, BGB or cisplatin IC20 combos (AID 1671453); conditions: HTB85 osteosarcoma cells, drug combinations, stronger effect = higher value;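 also: cells exposed for 96 hours before readout; 0% = vehicle DMSO and 100% = high DMSO killing control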
[11] = CRL2098 osteosarcoma cell growth inhibition, synergistic combos for chromothripsis tumors, BGB or cisplatin IC20 combos (AID 1671454); conditions: CRL2098 osteosarcoma cells, drug combinations, stronger effect = higher value;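 also: cells exposed for 96 h before readout; 0% = vehicle DMSO and 100% = killing by high DMSO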
[12] = HD-MB03 medulloblastoma cell growth inhibition, synergistic combos for chromothripsis tumors, BGB or cisplatin IC20 combos (AID 1671455; in the data active = inhibition above about 83%;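 also: 0% = vehicle DMSO and 100% = high DMSO as cytotoxic control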); conditions: HD-MB03 medulloblastoma cells, stronger effect = higher value
[13] = UWB1.289 ovarian carcinoma cell growth inhibition, synergistic combos for chromothripsis tumors, BGB or cisplatin combos (AID 1671456); conditions: UWB1.289 ovarian carcinoma cells, stronger effect = higher value;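 also: cells exposed to compound for four days; 0% = vehicle DMSO and 100% = killing by high DMSO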
[14] = LFS_MB_2R medulloblastoma cell growth inhibition, synergistic combos for chromothripsis tumors, cisplatin combos (AID 1671457); conditions: LFS_MB_2R medulloblastoma cells, stronger effect = higher value;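 also: cells exposed to compound for four days before readout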
[15] = MDA-MB-436 breast carcinoma cell growth inhibition, synergistic combos for chromothripsis tumors, BGB or cisplatin combos (AID 1671458; call rule not given here;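 also: cells exposed for 96 hours; 0% = vehicle DMSO and 100% = killing by high DMSO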); conditions: MDA-MB-436 breast carcinoma growth inhibition, drug combinations, stronger effect = higher value
[16] = UWB1.289_BRCA1 ovarian cancer growth, cell-based, BGB or cisplatin combinations (AID 1671459); conditions: UWB1.289 BRCA1 ovarian carcinoma, drug combinations, stronger effect = higher value
[17] = human astrocyte viability loss, single and combined drugs, cytotoxicity control for chromothriptic childhood tumor combination screen, cell-based, BGB or cisplatin IC20 combos (AID 1671460); conditions: Human astrocytes, drug combinations, stronger effect = higher value;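 also: cells exposed to compounds for 96 hours before viability readout; 0% = vehicle and 100% = killing control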
[18] = growth inhibition of BT084 medulloblastoma cells, cell-based, ICGC_MB145, cisplatin and BGB IC40 combos (AID 1671461); conditions: drug combinations, stronger effect = higher value;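 also: cells exposed to drugs for 96 hours; 0% = vehicle DMSO and 100% = high DMSO full killing control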
[19] = growth inhibition of RCMB18 medulloblastoma cells, cell-based, cisplatin and BGB IC40 combos (AID 1671462); conditions: stronger effect = higher value;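 also: cells exposed to compound for four days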
[20] = growth inhibition of CRL1545 osteosarcoma cells, cell-based, cisplatin and BGB IC20 combos (AID 1671464); conditions: stronger effect = higher value;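 also: cells exposed to compound for 96 hours before readout; 0% = vehicle DMSO and 100% = high DMSO killing control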
[21] = measured here: combination with BGB IC40, at 0.05 µM
[22] = measured here: with BGB IC20 combination, at 0.5 µM
[23] = measured here: with cisplatin IC20 combination, at 0.5 µM
[24] = measured here: combination with cisplatin, at 0.5 µM
[25] = measured here: combination with cisplatin, at 5 µM

SMILES: Nc1nc(OCc2cc(Br)cs2)c2[nH]cnc2n1
- outcome [1]: inactive
- outcome [2]: inactive
- fold change ([3]; stronger effect = lower value, cell number ratio, induced over uninduced): 0.799 (inactive)
- fold change ([3]; measured here: relative caspase fold change +Dox/-Dox): 0.415
- cell count ([3]; measured here: total cells with miR-34 induction, stronger effect = lower value): 7150
- cell count ([3]; measured here: total cells without miR-34 induction): 8940
- SSMD [4]: 3.47
- cell count [4]: 6820
- plate-normalised HSF1 focus index [4]: 1.21 (inactive)
- z-score ([5]; MELAS cybrid survival, CellTiter-Glo 48 h, stronger effect = higher value): -0.686 (inactive)
- z-score ([5]; Rieske KO mouse fibroblast survival, CellTiter-Glo 72 h): -2.22
- inhibition ([6]; at 0.5 µM, stronger effect = higher value): -8.6% (inactive)
- inhibition ([6]; measured here: combination with BGB IC20, at 0.005 µM): 6.06%
- inhibition ([6]; measured here: combination with BGB IC40, at 0.005 µM): -17.9%
- inhibition [6, 21]: -7.49%
- inhibition ([6]; measured here: combination with cisplatin, at 0.5 µM, stronger effect = higher value): -32.7%
- inhibition ([6]; measured here: combination with cisplatin, at 5 µM, stronger effect = higher value): 3.43%
- inhibition ([7]; BGB combo, at 5 µM): -14.7%
- inhibition ([7]; at 0.5 µM): -12.4% (inactive)
- inhibition ([7]; cisplatin combo, at 5 µM): -19.8%
- inhibition [7, 22]: -15.1%
- inhibition [7, 23]: -16.6%
- inhibition ([7]; single agent, at 5 µM): -22.4%
- inhibition ([8]; BGB IC20 combo, at 0.005 µM): -4.27%
- inhibition ([8]; BGB IC40 combo, at 0.005 µM): -37.5%
- inhibition ([8]; BGB IC40 combo, at 0.05 µM): -11.8%
- inhibition ([8]; at 0.5 µM): -22.3% (inactive)
- inhibition ([8]; cisplatin combo, at 0.05 µM): -16.3%
- inhibition ([8]; cisplatin combo, at 0.5 µM): -26.5%
- inhibition ([8]; cisplatin combo, at 5 µM): -13.8%
- inhibition ([8]; measured here: 5 uM single agent, at 5 µM): 4.33%
- inhibition ([9]; at 0.5 µM): -20.5% (inactive)
- inhibition [9, 21]: -27%
- inhibition [9, 24]: -33.3%
- inhibition [9, 25]: -35.3%
- inhibition ([10]; at 0.5 µM): -18.8% (inactive)
- inhibition ([10]; measured here: with BGB IC20, at 0.5 µM): -10.7%
- inhibition ([10]; measured here: with BGB IC20, at 5 µM): -21.3%
- inhibition ([10]; measured here: with cisplatin IC20, at 0.5 µM): -23.3%
- inhibition ([10]; measured here: with cisplatin IC20, at 5 µM): -10.7%
- inhibition ([10]; single agent, at 5 µM): -17.4%
- inhibition ([11]; at 0.5 µM): -32.8% (inactive)
- inhibition ([11]; measured here: combination with BGB at IC20, at 0.5 µM): -25.4%
- inhibition ([11]; measured here: combination with cisplatin at IC20, at 0.5 µM): -22.4%
- inhibition ([12]; at 0.5 µM): -4.96% (inactive)
- inhibition ([12]; measured here: combo with BGB at IC20, at 0.5 µM): -7.38%
- inhibition ([12]; measured here: combo with cisplatin at IC20, at 0.5 µM): -2.87%
- inhibition ([13]; at 0.5 µM): 7.84% (inactive)
- inhibition ([13]; measured here: inhibition with BGB combination, at 0.05 µM): -1.57%
- inhibition ([13]; measured here: inhibition with cisplatin combination, at 0.05 µM): -17.8%
- inhibition ([14]; at 0.5 µM): 18.8% (inactive)
- inhibition [14, 24]: -4.84%
- inhibition [14, 25]: 6.55%
- inhibition ([15]; at 0.5 µM): -3.23% (inactive)
- inhibition ([15]; measured here: BGB combination, at 0.5 µM): 4.51%
- inhibition ([15]; measured here: BGB combination, at 5 µM): 3.71%
- inhibition ([15]; measured here: cisplatin combination, at 0.5 µM): -3.58%
- inhibition ([15]; measured here: cisplatin combination, at 5 µM): 5.35%
- inhibition ([16]; BGB combination, concentration series, at 5 µM): -10.7%
- inhibition ([16]; at 0.5 µM): -6.34% (inactive)
- inhibition ([16]; cisplatin combination, concentration series, at 5 µM): 8.18%
- inhibition ([17]; at 0.5 µM): -4.57% (inactive)
- inhibition ([17]; measured here: combo with BGB IC20, at 0.5 µM): 2.71%
- inhibition ([17]; measured here: combo with cisplatin IC20, at 0.5 µM): -8.58%
- inhibition ([18]; at 0.5 µM): -0.821% (inactive)
- inhibition ([18]; cisplatin combination, at 0.5 µM): -10.5%
- inhibition ([18]; cisplatin combination, at 5 µM): 2.83%
- inhibition ([18]; measured here: BGB IC40 combination 0.05 uM, at 0.05 µM): -9.82%
- inhibition ([18]; single agent, at 5 µM): 4.08%
- inhibition ([19]; at 0.5 µM): -7.44% (inactive)
- inhibition ([19]; cisplatin combo, at 5 µM): -2.67%
- inhibition ([19]; measured here: BGB IC40 combination, at 0.05 µM): 1.72%
- inhibition [19, 24]: -25.9%
- inhibition ([19]; single agent, at 5 µM): -0.712%
- inhibition ([20]; at 0.5 µM): -8.12% (inactive)
- inhibition [20, 22]: -32.5%
- inhibition [20, 23]: 4.06%
- inhibition ([20]; single agent, at 0.05 µM): 5.05%
- inhibition ([20]; single agent, at 5 µM): -19.6%
